The text below walks through data of PubChem BioAssay.

Assay [1] relates to Plasmodium falciparum Sir2 (PF13_0152, Sir2A). Put plainly: pfSir2 binders on small-molecule microarrays, primary screen, biochemical, small-molecule microarray, 635 nm fluorescence (AID 1098).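 Also: score merges spot fluorescence intensity with its signal-to-noise ratio.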 The following applies: small-molecule microarray binding, fluorescence 635 nm; higher = more signal.
Assay [2] is described as follows: small-molecule microarray binders of probe aDKK1, primary screen, biochemical, biotinylated probe, 635/667 nm fluorescence (AID 1099).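 Also: score merges 667nm spot fluorescence with signal to noise across triplicate slides; reference of the scale not given here.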 The note with it: higher = more signal.
The nature of assay [3]: small-molecule microarray binders of probe aCHRDL2, primary screen, biochemical, biotinylated probe, 635/667 nm fluorescence (AID 1100). The following applies: higher = more signal.
Assay [4] can be described thus: splicing luciferase reporter signal modulators, primary screen, spliceosome inhibition project, cell-based, HEK293, splice +/- reporter (AID 1101).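 Also: HEK293 cells carrying a splicing-competent luciferase reporter gene; test concentration not given here.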 The following applies: luminescence, 24 h, higher = more signal, called active from +8 up or from −8 down.
Assay [5] concerns the target Fibroblast growth factor 10 (Homo sapiens) (UniProt O15520). Put plainly: FGF10 binders on small-molecule microarrays, primary screen, biochemical, small-molecule microarray, 635 nm fluorescence (AID 1102). The note with it: FGF10 binding, fluorescence 635 nm, higher = more signal.
In assay [6] the test system is glycogen synthase kinase-3 (GSK3A per assay name; protocol says GSK3B). Put plainly: GSK3 binders on small-molecule microarrays, primary screen, biochemical, small-molecule microarray, 635 nm fluorescence, GSK3A (AID 1103). Also: the record names both GSK3A and GSK3B. The note with it: small-molecule microarray binding, fluorescence 635 nm; higher = more signal.
Assay [7] deals with Epidermal growth factor receptor (Homo sapiens) (UniProt P00533). The assay is described as follows: EGFR binders on small-molecule microarrays, primary screen, biochemical, small-molecule microarray, 635 nm fluorescence (AID 1104).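 Also: score merges 667 nm emission intensity with spot signal to noise over triplicate slides.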 The following applies: EGFR binding, higher = more signal.
Chain of Epidermal growth factor receptor (Homo sapiens) (P00533 whole entry, looked up): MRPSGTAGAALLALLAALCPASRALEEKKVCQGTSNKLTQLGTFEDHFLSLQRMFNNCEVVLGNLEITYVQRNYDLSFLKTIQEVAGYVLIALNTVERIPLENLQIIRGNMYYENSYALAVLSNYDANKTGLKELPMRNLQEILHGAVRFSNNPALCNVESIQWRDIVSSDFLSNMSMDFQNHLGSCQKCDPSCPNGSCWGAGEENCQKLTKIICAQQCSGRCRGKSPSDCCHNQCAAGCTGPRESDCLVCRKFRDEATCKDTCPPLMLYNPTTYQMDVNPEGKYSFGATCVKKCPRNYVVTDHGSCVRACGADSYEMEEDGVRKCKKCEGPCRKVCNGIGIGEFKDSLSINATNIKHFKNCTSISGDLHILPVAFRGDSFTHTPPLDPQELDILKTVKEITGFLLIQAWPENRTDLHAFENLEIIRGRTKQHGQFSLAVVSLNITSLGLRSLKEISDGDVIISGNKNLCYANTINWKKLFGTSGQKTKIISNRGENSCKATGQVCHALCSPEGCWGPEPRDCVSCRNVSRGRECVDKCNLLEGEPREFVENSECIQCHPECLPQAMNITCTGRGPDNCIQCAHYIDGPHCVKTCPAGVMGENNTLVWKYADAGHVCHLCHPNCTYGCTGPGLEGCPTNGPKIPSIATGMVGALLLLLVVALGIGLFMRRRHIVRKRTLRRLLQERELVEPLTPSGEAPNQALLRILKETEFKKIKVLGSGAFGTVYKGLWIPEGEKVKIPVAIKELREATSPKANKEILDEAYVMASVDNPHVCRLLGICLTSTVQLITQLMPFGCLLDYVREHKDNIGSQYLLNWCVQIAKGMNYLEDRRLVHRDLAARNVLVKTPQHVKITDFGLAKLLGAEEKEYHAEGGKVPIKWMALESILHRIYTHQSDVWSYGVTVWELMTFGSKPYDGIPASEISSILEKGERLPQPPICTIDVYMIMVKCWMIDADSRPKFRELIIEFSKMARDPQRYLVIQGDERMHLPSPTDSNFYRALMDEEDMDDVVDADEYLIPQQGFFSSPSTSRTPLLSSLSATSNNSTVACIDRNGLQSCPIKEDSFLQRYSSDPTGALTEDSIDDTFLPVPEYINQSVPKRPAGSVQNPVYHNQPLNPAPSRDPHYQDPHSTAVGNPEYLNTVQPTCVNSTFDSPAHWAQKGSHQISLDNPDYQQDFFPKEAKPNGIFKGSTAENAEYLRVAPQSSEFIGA
Assay [8] has as its target Follistatin-related protein 3 (Homo sapiens) (UniProt O95633). The assay is described as follows: FSTL3 binders on small-molecule microarrays, primary screen, biochemical, small-molecule microarray, 635 nm fluorescence (AID 1105).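 Also: score merges emission near 667 nm and signal to noise per printed spot across three slides.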 The note with it: FSTL3 binding, higher = more signal.
In assay [9] the target is Dickkopf-related protein 1 (Homo sapiens) (UniProt O94907). Put plainly: DKK1 binders on small-molecule microarrays, primary screen, biochemical, small-molecule microarray, 635 nm fluorescence scan (AID 1106).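 Also: score merges emission near 667 nm with signal to noise over three replicate slides.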 The note with it: DKK1 binding, higher = more signal.
Chain of Dickkopf-related protein 1 (Homo sapiens) (O94907 whole entry, looked up): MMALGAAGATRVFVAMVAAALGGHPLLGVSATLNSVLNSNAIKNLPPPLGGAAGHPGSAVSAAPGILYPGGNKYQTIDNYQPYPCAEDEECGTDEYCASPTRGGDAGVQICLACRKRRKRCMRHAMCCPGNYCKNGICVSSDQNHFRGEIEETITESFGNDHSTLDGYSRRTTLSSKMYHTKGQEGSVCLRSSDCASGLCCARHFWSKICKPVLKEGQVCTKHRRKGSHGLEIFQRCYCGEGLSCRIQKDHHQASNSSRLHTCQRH
For assay [10], the system named is Inhibin beta A chain (activin A). Put plainly: INHBA (activin A) binders on microarrays, primary screen, biochemical, small-molecule microarray, 635 nm fluorescence scan (AID 1107).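 Also: mouse activin A protein probed at 4.33 µg/mL on printed slides; score merges bound-protein fluorescence near 667 nm with spot signal-to-noise.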 The following applies: small-molecule microarray binding, higher = more signal.

The structures appear in SMILES notation. Activity calls are given as the source filed them.

Chain of Fibroblast growth factor 10 (Homo sapiens) (O15520 whole entry, looked up): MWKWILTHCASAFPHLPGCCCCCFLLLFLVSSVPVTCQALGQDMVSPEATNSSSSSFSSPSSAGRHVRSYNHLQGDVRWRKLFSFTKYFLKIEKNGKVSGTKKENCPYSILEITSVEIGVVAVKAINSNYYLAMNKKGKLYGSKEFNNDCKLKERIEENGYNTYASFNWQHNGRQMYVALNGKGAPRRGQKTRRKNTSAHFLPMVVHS
Chain of Follistatin-related protein 3 (Homo sapiens) (O95633 whole entry, looked up): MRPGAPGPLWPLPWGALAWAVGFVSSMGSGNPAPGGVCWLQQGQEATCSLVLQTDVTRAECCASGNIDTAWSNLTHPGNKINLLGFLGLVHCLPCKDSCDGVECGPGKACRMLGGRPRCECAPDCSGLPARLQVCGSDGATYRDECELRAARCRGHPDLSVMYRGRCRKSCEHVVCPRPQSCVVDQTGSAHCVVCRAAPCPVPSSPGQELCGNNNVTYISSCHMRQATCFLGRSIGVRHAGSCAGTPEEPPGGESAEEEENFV

Turning to `CC1CC/C=C\[C@H]2OC34C=CCN(CCN5CCOCC5)C(=O)[C@H]3N(CCCO)C(=O)[C@@H]4C2C(=O)O1` (stereo not given in full), the composite z-score in [1] was 0.367; in assay [2], -0.399; in [3], -0.141; in assay [5], -0.188; in assay [6] it was -0.0682; in [7] it was -0.555. Further, the composite z-score is -0.59 in assay [8], -0.235 in assay [9] and 1.39 in assay [10]. Further, the z-score in assay [4] was 0.316 (inactive).

`O=C(NCc1ccccc1)[C@@H]1c2ccccc2C(=O)N(Cc2cc(C(F)(F)F)cc(C(F)(F)F)c2)[C@H]1c1ccc(CO)cc1`: the composite z-score in assay [1] worked out at 0.569; in [2], 0.0477; in assay [3], 0.184; in [5] it was 1.13; in [6], 1.25; in assay [7], 0.171. The composite z-score came out at 1.04 in assay [8], 0.517 in assay [9] and 0.277 in [10]. Moreover, the z-score in assay [4] is 0.000819 (inactive).

Consider `C=CCC(OC(C)=O)[C@@H]1[C@@H](N(Cc2ccc(-c3cccc(C(F)(F)F)c3)o2)C(=O)c2ccc(-c3ccccc3)cc2)c2cc(OCCCO)ccc2N1C(=O)c1ccc2ccccc2c1` (stereo not given in full), for which the composite z-score was 0.194 in assay [1]; -0.151 in [2]; 0.397 in assay [3]; 0.225 in [5]; 0.099 in assay [6]; 0.1 in assay [7]. The composite z-score in [8] came out at 0.695; in assay [9], 0.15; in assay [10], 1.22. In assay [4], the z-score is 0.697 (inactive).

Consider `O=C1C[C@@](C(=O)O)(c2ccc([N+](=O)[O-])cc2)[C@@H](c2ccc(CO)cc2)N1C1CCCCC1`, for which the composite z-score was 0.869 in assay [1]; 0.366 in assay [2]; 0.495 in assay [3]; 0.869 in assay [5]; 0.582 in assay [6]; 0.369 in assay [7]. The results for the composite z-score in [8], in assay [9] and in [10] were 1.1, 0.649 and 0.633, respectively. In addition, the z-score in [4] is 0.185 (inactive).

For the molecule `O=C1c2ccccc2[C@@]2(Cc3ccccc3N(Cc3ccccc3)C2=O)[C@H](c2ccc(CO)cc2)N1Cc1ccccc1Cl`, the composite z-score is -0.493 in assay [1]; -0.0131 in assay [2]; 0.28 in [3]; -0.377 in assay [5]; -1.35 in assay [6]; -0.804 in [7]. Also, the composite z-score in assay [8] is -0.277; in [9], -0.666; in assay [10] it was 0.54. Further, the z-score in [4] is -1.06 (inactive).

Take `COc1ccc([Si](C)(C)[C@H]2[C@H](CC(=O)N3Cc4ccccc4C[C@H]3CO)O[C@@]3(C(=O)N(c4ccccc4)c4ccccc43)[C@@H]2C)cc1`: the composite z-score was 1.64 in assay [1]; -0.179 in assay [2]; -0.339 in assay [3]; 1.11 in assay [5]; 1.27 in assay [6]; 1.13 in [7]. The composite z-score is 1.45 in assay [8], 0.75 in [9] and 1.47 in [10]. Moreover, the z-score in assay [4] is -0.691 (inactive).

With `COC(=O)C(CC#Cc1ccc2c(c1)[C@]1(C(=O)N2)[C@H](c2ccc(OCCO)cc2)N2[C@H](c3ccccc3)[C@H](c3ccccc3)OC(=O)[C@H]2[C@@H]1C(=O)N1CCCCCCC1)C(=O)OC`, the composite z-score in assay [1] worked out at 1.8; in assay [2] it was 2.65; in assay [3], 1.3; in assay [5] it was 1.18; in [6], 1.37; in [7], 1.64. In addition, the composite z-score worked out at 1.63 in assay [8], 2.14 in assay [9] and 1.64 in assay [10]. Besides, the z-score in assay [4] was 0.191 (inactive).

On to `C[N+](C)(C)CCCCNC(=O)[C@H]1C[C@H]2C(=O)N[C@@H](Cc3ccccc3)C(=O)N2[C@H]1c1cccc(OCCO)c1`, for which the composite z-score in assay [1] was 1.59; in [2] it was 0.104; in [3], -0.17; in assay [5], 1.44; in assay [6] it was 1.13; in assay [7], 0.899. The composite z-score in [8] was determined as 1.48; in assay [9] it was 2.04; in assay [10], 0.748. Also, the z-score in assay [4] was -0.161 (inactive).

As for `CCCNC(=O)[C@@]1(c2ccc([N+](=O)[O-])cc2)CC(=O)N(C(C)C)[C@@H]1c1ccc(CO)cc1`, the composite z-score in assay [1] was 0.928; in [2], -0.0525; in assay [3], 0.985; in assay [5] it was -0.853; in assay [6], -0.664; in assay [7] it was -1.52. In addition, the composite z-score is -0.546 in [8], -0.695 in assay [9] and -0.251 in assay [10]. Moreover, the z-score in assay [4] is -0.27 (inactive).

As for `CCOC(=O)C[C@H]1[C@H](OC(=O)c2ccccc2-c2ccccc2)[C@@H](NC(=O)c2ccc3ccccc3c2)c2cc(OCCCO)ccc2N1C(=O)Cc1ccc(OC)cc1`, the composite z-score is -0.332 in assay [1]; 0.29 in assay [2]; 0.58 in assay [3]; 0.125 in assay [5]; -0.914 in assay [6]; -0.201 in assay [7]. The figures for the composite z-score in assay [8], in assay [9] and in [10] were -0.517, 0.225 and 0.892, respectively. Besides, the z-score in [4] is -0.897 (inactive).

As to `COc1ccc(C(O)C2C=CC3C(=O)N(c4ccccc4)C(=O)C3N2Nc2ccc([N+](=O)[O-])cc2)c2ccccc12` (stereo not given), the composite z-score in assay [1] amounted to 1.2; in [2], 0.662; in assay [3] it was 0.88; in assay [5], 0.981; in assay [6], 1.32; in [7], 0.385. Further, the composite z-score in assay [8] was found to be 1; in [9], 0.226; in assay [10], 0.642. The z-score in [4] is -0.707 (inactive).

In the case of `CC1CC/C=C\[C@H]2OC34C=CCN(c5ccc(Cl)cc5)C(=O)[C@H]3N(CCCCCCO)C(=O)[C@]4(C)C2C(=O)O1` (stereo not given in full), the composite z-score in assay [1] was 0.597; in assay [2] it was -0.13; in assay [3], 0.747; in assay [5], -0.533; in [6], -0.594; in [7] it was -0.726. The composite z-score in assay [8] is -0.931; in [9], -1.43; in assay [10] it was 0.0845. Further, in assay [4], the z-score was 0.104 (inactive).

In the case of `N#Cc1ccc(C(O)C2C=CC3C(=O)NC(=O)C3N2Nc2ccc(Cl)cc2Cl)cc1` (stereo not given), the composite z-score in [1] was 1.42; in assay [2], 0.558; in assay [3], 1.13; in assay [5], 0.599; in assay [6] it was -0.344; in assay [7], 0.0129. The figures for the composite z-score in [8], in assay [9] and in assay [10] were -0.124, -0.577 and 1.03, respectively. Moreover, the z-score in [4] was 1.9 (inactive).

As to `CC(C)(C)OC(=O)CC[C@@]1(C(=O)NCCN2CCOCC2)N=C(c2ccc(OCCCO)cc2)O[C@@H]1c1ccccc1CN=[N+]=[N-]`, the composite z-score in [1] is 1.49; in assay [2] it was 0.455; in assay [3], 0.454; in [5], 0.08; in assay [6] it was 0.139; in assay [7], -0.088. Besides, the composite z-score in assay [8] was -0.205; in assay [9] it was -0.45; in [10], 0.67. The z-score in assay [4] is -0.268 (inactive).
